IDH1 R132H inh – human IDH1 R132H inhibition; IDH1-R132H enzyme, NADPH consumption, diaphorase/resazurin fluorescence; AID 602179; Potency, µM (doses to about 76.6 µM), for inactives: top-dose activity change, negative = inhibition, hits mostly inhibitors; 390,000 compounds, 0.093% hits; O75874; note: % is set by controls: 0 for no effect and ±100 for the full control effect; nearly all actives have a fitted effect of over 65% in size
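IDH1-R132H (0.5 ug/mL dispensed) in pH 7.5 Tris buffer was preincubated 30 min with compound, then given a substrate mix of 0.016 mM NADPH and 2 mM alpha-KG for 80 min at room temperature; remaining NADPH was read by diaphorase/resazurin fluorescence.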
HEK293 tox – cytotoxic in the GLP-1 receptor inverse agonist counter-screen | 410,000 compounds, 0.13% hits | HEK293 cAMP-luciferase reporter cells, luminescence, 24 h | Potency, µM (series often up to 38.3 µM), for the others: at the highest dose activity change, negative = inhibition, hits mostly inhibitors;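 note: loss of luciferase light is scored as toxicity; % is set by controls: 0 for no effect and ±100 for the full control effect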
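MLSMR compounds, 24 hr on cells at 37 deg C/5% CO2; luminescence after luciferase reagent (12 min RT). Inhibition counted as the undesired cytotoxic outcome.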
GLP-1R agonist – agonists of human GLP-1 receptor. P43220. HEK293 GLP-1R CRE-luciferase, luminescence, 4-6 h; cells express a hypersensitive GLP-1R form. Potency, µM (titrated, usually from 45.6 µM), inactives show at the highest dose activation, most hits filed as activators. 380,000 compounds, 0.007% hits. AID 624172; note: % of control where 0% means no effect
rTrxR1 inhibitor – inhibitors of rat thioredoxin reductase 1. 390,000 compounds, 1% hits. AID 588453. Potency, µM (series often up to 114 µM), for the others: at the highest dose activity change, negative = inhibition, hits mostly inhibitors. recombinant rTrxR1, NADPH fluorescence consumption, selenite substrate; note: % is set by controls: 0 for no effect and ±100 for the full control effect; nearly all actives have a fitted effect of over 65% in size
Target sequence (O89049 whole entry, looked up): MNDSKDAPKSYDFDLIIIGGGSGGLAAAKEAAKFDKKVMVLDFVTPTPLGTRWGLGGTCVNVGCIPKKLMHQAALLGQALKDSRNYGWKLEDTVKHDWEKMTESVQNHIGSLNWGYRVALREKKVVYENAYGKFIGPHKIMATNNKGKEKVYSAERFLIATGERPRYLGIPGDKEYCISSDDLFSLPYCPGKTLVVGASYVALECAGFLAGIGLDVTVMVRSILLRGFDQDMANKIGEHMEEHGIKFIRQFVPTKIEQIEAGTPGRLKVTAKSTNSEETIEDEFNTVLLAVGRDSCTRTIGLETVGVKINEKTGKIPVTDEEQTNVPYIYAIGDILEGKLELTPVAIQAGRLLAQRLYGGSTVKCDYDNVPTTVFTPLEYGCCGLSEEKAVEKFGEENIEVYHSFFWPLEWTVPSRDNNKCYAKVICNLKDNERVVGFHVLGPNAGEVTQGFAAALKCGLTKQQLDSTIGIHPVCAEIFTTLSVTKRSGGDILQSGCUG
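Rat TrxR1 (90 nM in the dispensed reagent) was pre-reduced with 400 uM NADPH for 5 min at room temperature, then incubated with compound for 15 min. After 400 uM selenite was added, NADPH fluorescence (Ex 340/Em 450 nm) was followed for 8 min.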
TrxR1 substrate – rat thioredoxin reductase 1 substrate activity; Potency, µM (top dose mostly 114 µM), inactives show top-dose activity change, negative = substrate turnover; 390,000 compounds, 0.01% hits; O89049; purified TrxR1 substrate turnover, NADPH consumption readout; AID 588456; note: % is set by controls: 0 for no effect and ±100 for the full control effect; nearly all actives have a fitted effect of over 50% in size
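Rat TrxR1, dispensed at 90 nM, was prereduced with 400 uM NADPH (final) for 5 min at ~22 deg C, then incubated with compound 15 min before 400 uM selenite. A first-read NADPH fluorescence drop versus no-compound background flagged substrates.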
GLP1R inv ag – GLP-1 receptor (human) inverse agonism; P43220; HEK293 GLP-1R CRE-luciferase, luminescence, 24 h; GLP-1R form is constitutively active; Potency, µM (titrated, usually from 38.3 µM), inactives show at the top dose activity change, negative = inhibition, actives largely listed as inhibitors; 410,000 compounds, 1.6% hits; note: % is set by controls: 0 for no effect and ±100 for the full control effect; nearly all actives have a fitted effect of over 55% in size
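Constitutively active GLP-1R drives a cAMP-responsive luciferase in stably transfected HEK293 cells; test compounds are added after overnight (12 h) attachment and left 24 hr, and signal loss in luminescence marks inhibition.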
Active calls of the source: *; u = inconclusive; x = no result given; [ ] = another dose, or the depositor's remark. Compounds with a hit are over-represented: about 2.7% of the library has one in this group of screens. Calls come from the whole dose curve; as a rule, active = well fitted curve in the direction sought with a large enough effect; inconclusive = small, poorly fitted or top-dose-only effect, or another doubt; inactive = no such curve, though single readings can be large; an effect the other way counts as inactive or inconclusive. Potency is the fitted concentration of half-maximal effect.

SMILES | IDH1 R132H inh | HEK293 tox | GLP-1R agonist | rTrxR1 inhibitor | TrxR1 substrate | GLP1R inv ag
C=CCNc1oc(-c2cccc(F)c2)nc1C#N | x | x | -3.4% | 7.08µM* | -0.9% | x
CC(=O)OCC(NC(=O)C(CCCCNC(=O)OCc1ccccc1)NC(=O)OC(C)(C)C)C1OC(n2ccc(=O)[nH]c2=O)C(OC(C)=O)C1OC(C)=O (stereo unspecified) | x | x | x | 1.1% | 3.1% | x
Cc1cc(C)cc(NC(=O)C(Cc2ccccc2)NS(=O)(=O)c2ccc3c(c2)CCC(=O)N3)c1 (stereo unspecified) | 5.8% | 3.6% | 0.2% | 23.0% | 2.3% | 10.1%
COc1cccc(OC)c1-c1nn2c(-c3n[nH]c4c3CCC4)nnc2s1 | x | x | x | -4.0% | 3.4% | x
Cc1c(C(=O)NCCSCc2cccc(C(F)(F)F)c2)cnn1-c1ccc(Cl)cc1 | -1.9% | -4.5% | 14.7% | 26.4%[57.1 µM] | 1.3%[57.1 µM] | 5.01µM*
O=C(CCS(=O)(=O)c1ccccc1)N(Cc1cccnc1)c1nc2ccc(F)cc2s1 | -17.5% | 12.4% | x | 3.16µM* | 1.2%[57.1 µM] | 10.2%
COC(=O)C1=C(C)N(C)C(=O)/C1=C\c1ccco1 | -5.2% | -22.1% | -6.8% | 25.1µM* | -5.6% | 32.9%
CC(c1nc2ccccc2n1Cc1ccccc1)N1CCCCC1 (stereo unspecified) | 0.0% | u | 11.1% | 24.0% | 3.1% | 1.26µM*
Cc1ccsc1/C=N/Nc1cccc(C(=O)O)c1 | -1.9% | -3.5% | -9.2% | -13.9% | -12.0% | 4.47µM*
CCOC(=O)C1CCN(C(=O)c2cc3c(ccc4ccccc43)o2)CC1 | -1.1% | -0.2% | 18.1% | -10.5% | -6.8% | 13.0%
C/C=C1\COC(C(=O)NCc2ccccc2)(C(F)(F)F)C=C1C=C1CCCCC1 (stereo unspecified) | 9.6% | 1.5% | -5.7% | 1µM* | 4.8% | u
NNC(=O)c1cc(-c2cccs2)nc2ccccc12 | 1.1% | -16.6% | 4.9% | 42.2% | 128.2% | u
O=C(Cc1cccc(C(F)(F)F)c1)Nc1cccc(S(=O)(=O)N2CCCC2)c1 | -0.9% | -8.0% | -1.8% | 4.2% | -0.4% | 8.91µM*
CN(C)CCCNC(=O)c1ccc(Cl)c(S(=O)(=O)N2CCCCCC2)c1 | -4.3% | 2.7% | 0.3% | 9.9% | -6.0% | 10µM*
Cc1ccc(-c2nc(CS(=O)(=O)CC(=O)N3CCCCCC3)c(C)o2)cc1 | 7.0% | -10.7% | 2.5% | -10.1%[57.1 µM] | 0.6%[57.1 µM] | 10µM*
O=[N+]([O-])c1ccc(O)c(/C=N/NC(=S)Nc2ccc(Cl)cc2Cl)c1 | 8.8% | -27.7% | 0.1% | 3.4% | -4.0% | 2µM*
FC(F)(F)COc1nc(N2CCOCC2)nc(N(c2ccccc2)c2ccccc2)n1 | 1.9% | 8.1% | -0.4% | -21.5%[57.1 µM] | -8.2%[57.1 µM] | u
CCCNC(=S)N1CCC(Cc2ccccc2)CC1 | -5.7% | u | 2.5% | -10.4% | -5.6% | 7.08µM*
CNC1C(OC2C(O[C@@H]3C(O)C(O)[C@@H](N=C(N)N)C(O)C3N=C(N)N)OC(C)[C@@]2(O)CO)OC(CO)C(O)C1O (stereo partly specified) | x | x | 8.6% | x | x | x
O=C1c2ccccc2C(=O)N1c1nc(-c2ccc(F)cc2)cs1 | x | x | x | 16.2%[0.0914 µM] | 8.6%[0.0914 µM] | x
NS(=O)(=O)c1ccc(CCNCc2ccccc2OCc2ccc(Cl)cc2)cc1 | -3.6% | -28.9% | -5.5% | 5.0% | -4.3% | 7.94µM*
COc1ccc(-c2nc(SCc3cc(=O)c4cc(C)ccc4[nH]3)n[nH]2)cc1 | x | -2.2% | x | -5.4%[57.1 µM] | -8.0%[57.1 µM] | 6.5%
O=C(Nc1nccs1)c1cc(-c2ccccc2)nc2ccccc12 | 1.7% | -4.5% | 1.5% | -1.2%[57.1 µM] | 3.9%[57.1 µM] | 5.01µM*
CCN(CC)S(=O)(=O)c1ccc(N2CCOCC2)c(NC(=O)c2cc(C)cc(C)c2)c1 | 17.2% | 1.2% | 18.2% | -3.2%[57.1 µM] | 3.4%[57.1 µM] | -22.0%
C=CCNC(=S)Nc1sc2c(c1C(=O)OCC)CC(C)(CC)OC2 (stereo unspecified) | 0.9% | 10µM* | 0.7% | -7.2%[57.1 µM] | 0.8%[57.1 µM] | -3.4%

High-throughput results: PubChem, National Center for Advancing Translational Sciences (NCATS)
